PubChem BioAssay (Tox21)
A number with no mark means an inactive call. Active and inactive are the calls of the source. Calls follow the shape of the dose curve; as a rule, active = well fitted curve in the direction sought with a large enough effect in the repeat runs; inconclusive = weak or mixed curves; inactive = flat fitted curve, though single readings scatter.

Test: qHTS assay to test for compound auto fluorescence at 590 nm (red) in HepG2 cell free culture (AID 720684)
Conditions: cell-free medium autofluorescence, red 540/590 nm; series mostly up to 91.3 µM; fluorescence, % of Rose Bengal: at the top concentration
Source text: U.S. Tox21 Program National Center for Advancing Translational Sciences [NCATS] NIH Chemical Genomics Center [NCGC] U.S. Environmental Protection Agency [EPA] National Institutes of Environmental Health Sciences [NIEHS] National Toxicology Program [NTP] U.S. Food and Drug Administration [FDA] Tox21 Assay Overview: Compound auto fluorescence often interferes with screening of the compound library against various biological targets and signaling pathways. Some of these compounds may have fluorophoric properties. Such properties may interfere with the assay outputs resulting in false positives and/or negatives. To decrease such complications and ensure the compound activities are relevant in terms of biological response, the Tox21 10K compound library was screened for auto fluorescence. From the fluorophores used as reporter signals in our screening assays, the auto fluorescence equivalencies of compounds against three fluorophores have been evaluated: Triamterene, Fluorescein and Rose Bengal sodium for blue, green and red fluorescence, respectively. The fluorescence intensities were measured using Excitation/Emission wavelengths at 405/460nm, 485/535nm and 540/590nm for blue, green and red labels, respectively. This assay includes the red fluorescence data.
Tox21 Assay Protocol Summary: 5 uL of culture medium (MEM containing 10% FBS) per well was dispensed into black wall/clear bottom 1536-well plates using a Multidrop Combi Dispenser (ThermoFisher Scientific, Waltham, MA). After 23 nL compound or DMSO vehicle was transferred into assay plate by a pintool work station (Kalypsys, San Diego, CA), fluorescence intensities in the assay plates were measured by an Envision (PerkinElmer, Shelton, CT) plate reader using three labels for measuring blue, green and red fluorescence at […] 460, 535 and 590nm respectively.
% is scaled to controls: 0 for no effect and ±100 for the full control effect.

| SMILES | fluorescence, % of Rose Bengal | Potency |
| --- | --- | --- |
| CCCCCCCCCCCC(=O)OCC(C)OC(=O)CCCCC(=O)O (stereo not given) | 0.0296% [at 46 µM] |  |
| O=C(O)CN(CCN(CC(=O)O)CC(=O)O)CC(=O)O |  | inactive |
| COCCOc1cc2cc(C(=O)NC3CCN(C(C)C)CC3)n(CC(=O)Nc3ccc(Cl)cn3)c2cn1 | 0.0433% |  |
| Cc1cc(-c2ccc(N=Nc3cc(S(=O)(=O)O)c4ccccc4c3N)c(C)c2)ccc1N=Nc1cc(S(=O)(=O)O)c2ccccc2c1N | -0.0723% |  |
| CC(C)NC[C@@H](O)COc1ccc(CC(N)=O)cc1 | -0.146% [at 46 µM] |  |
| COc1cc(C)ccc1O | 0.0535% |  |
| CC(C)(c1cc(Br)c(OCC(Br)CBr)c(Br)c1)c1cc(Br)c(OCC(Br)CBr)c(Br)c1 (stereo not given) | 0.0258% [at 46 µM] |  |
| FC(F)(F)c1cccc(Cl)c1 | 0.0118% |  |
| Cc1cc(=O)oc2cc(O)cc(O)c12 | 0.0124% |  |
| Nc1ccc(C(=O)O)c(O)c1 | 0.0902% [at 46 µM] |  |
| CCO[C@@H]1O[C@H](C(COCc2ccccc2)OCc2ccccc2)[C@H](OCc2ccccc2)[C@H]1O (stereo not given in full) | -0.0599% [at 18.6 µM] |  |
| CCCCCCCCCCCCCC[N+](C)(C)Cc1ccccc1 |  | inactive |
| CC(CO)Oc1ccccc1 (stereo not given) | -0.0785% [at 95.7 µM] |  |
| CCOC(=O)NNc1ccc(N(CC)CC(C)O)nn1 (stereo not given) | -0.0201% [at 46 µM] |  |
| Cc1ccc(C)cc1 | -0.181% |  |
| C1CCC(SSC2CCCCC2)CC1 | 0.0364% |  |
| CCc1cccc(CC)c1NC(=O)CN(CC(=O)O)CC(=O)O | -0.249% [at 18.6 µM] |  |
| Cc1c(F)c(N2CCNC(C)C2)cc2c1c(=O)c(C(=O)O)cn2C1CC1 (stereo not given) | 0.0274% [at 46 µM] |  |
| O=C(O)[C@H](O)[C@@H](O)[C@H](O[C@@H]1O[C@H](CO)[C@H](O)[C@H](O)[C@H]1O)[C@H](O)CO | 0.117% [at 18.6 µM] |  |
| COC(=O)c1ccccc1C | -0.0804% |  |

| SMILES | fluorescence, % of Rose Bengal | Potency |
| --- | --- | --- |
| COc1c(C)c2c(c(O)c1C/C=C(\C)CCC(=O)OCCN1CCOCC1)C(=O)OC2 | -0.151% [at 46 µM] |  |
| CC(=O)CC(=O)Nc1ccc(S(=O)(=O)O)cc1 | 0.0519% |  |
| OCCN1CCN(CCCN2c3ccccc3Sc3ccc(C(F)(F)F)cc32)CC1 | 0.228% [at 46 µM] |  |
| CCC(CC)(CC(=O)Nc1cccc(/C=C/c2nc(C3CCC3)cs2)c1)C(=O)O | 0.0444% [at 46 µM] |  |
| O=C1CCCCCCCCCCCCCCCO1 | 0.402% |  |
| CC(C)(C)c1csc(-c2cc3cc(OCc4ccccc4CC(=O)O)ccc3o2)n1 | -0.308% |  |
| O=C1c2ccccc2C(=O)N1SC1CCCCC1 |  | inactive |
| CCC(CC)C(C)CCOC(C)=O (stereo not given) | -0.274% |  |
| O=C(c1ccc(O)c(O)c1)c1ccc(O)cc1O | 0.0008% |  |
| Nc1ccc(NCCO)c([N+](=O)[O-])c1 | -0.361% |  |
| CCc1oc2ccccc2c1C(=O)c1cc(I)c(O)c(I)c1 | -0.459% [at 46 µM] |  |
| CCCCOC(=O)CO | -0.214% |  |
| Cc1ccc(O)c(O)c1 | 0.0098% |  |
| CCCC1CCC(=O)CC1 | 0.0034% |  |
| CC(=O)[C@H]1CC[C@H]2[C@@H]3CCC4=CC(=O)CC[C@]4(C)[C@H]3CC[C@]12C |  | inactive |
| CCN(CCN)c1cccc(C)c1 |  | inactive |
| CCCCN(CCCC)CC(O)c1cc(Cl)cc2c1-c1ccc(Cl)cc1/C2=C/c1ccc(Cl)cc1 (stereo not given) | -0.104% [at 46 µM] |  |
| Cc1cc(-n2nc3ccc(Cl)cc3n2)c(O)c(C(C)(C)C)c1 | 0.0058% [at 46 µM] |  |
| O=C1CCc2cc(OCCCCc3nnnn3C3CCCCC3)ccc2N1 | 0.484% [at 46 µM] |  |
| O=C(Nc1ccc2c(O)c(N=Nc3ccc(N=Nc4ccc(S(=O)(=O)O)cc4)cc3)c(S(=O)(=O)O)cc2c1)c1ccccc1 | -0.247% |  |
